Results: PubChem BioAssay AID1003 (National Center for Advancing Translational Sciences (NCATS), 2008)
The source made the active and inactive calls.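 Rule for the calls: active = compounds that block the bacterial enzyme AmpC beta-lactamase with detergent present and have a measured Ki; inactive = the rest.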

Molecular target: Beta-lactamase (Escherichia coli (strain K12)) (UniProt P00811)
Assay: Confirmation Cuvette-Based Assay for Inhibitors of AmpC Beta-Lactamase (assay with detergent)
Details: purified AmpC, nitrocefin hydrolysis absorbance, 0.01% Triton
Description: NIH Molecular Libraries Screening Centers Network [MLSCN] NIH Chemical Genomics Center [NCGC] MLSCN Grant: MH079825-01 Assay Provider: Shoichet, Brian K. This aggregation profiling approach exploits the sensitivity of aggregate formation to detergent. Inhibition of b-lactamase is measured in the presence and absence of 0.01% Triton X-100 (Feng 2007). This particular assay is a confirmation of previous qHTS (Inglese, 2006), Pubchem AID 584, assay with presence of 0.01% Triton X-100. For a related assay without detergent, see AID 585. Compounds that inhibit only in the absence of detergent are considered likely promiscuous aggregators. This confirmation assay is a cuvette-based screen of an oxadiazole carbamate series which is an expansion around docking hit Pubchem SID 4244870.
Reactions were performed in methylacrylate cuvettes in 1 mL of reaction volume. The beta-lactamase assay contained 1 nM AmpC beta-lactamase, 200 uM Nitrocefin and varying amounts of Triton X-100 (either 0.00002% or 0.1%). Compound and enzyme were incubated for 5 minutes before the reaction was initiated by addition of substrate. Nitrocefin hydrolysis was monitored as an increase in absorption at 482 nm on an Agilent 8453 UV-visible spectrophotometer at room temperature.

Chain of Beta-lactamase (Escherichia coli (strain K12)) (P00811 whole entry, looked up): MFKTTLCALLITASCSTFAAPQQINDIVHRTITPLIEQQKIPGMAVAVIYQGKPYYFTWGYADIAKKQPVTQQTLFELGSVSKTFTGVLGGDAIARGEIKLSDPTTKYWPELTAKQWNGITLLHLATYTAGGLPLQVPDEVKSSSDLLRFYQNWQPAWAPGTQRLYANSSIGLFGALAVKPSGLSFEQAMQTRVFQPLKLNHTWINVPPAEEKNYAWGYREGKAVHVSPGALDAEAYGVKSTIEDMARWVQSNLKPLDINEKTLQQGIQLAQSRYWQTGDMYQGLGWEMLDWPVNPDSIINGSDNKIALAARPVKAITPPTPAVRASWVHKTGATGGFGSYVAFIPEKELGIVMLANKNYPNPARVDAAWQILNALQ

Ki, active:
CC(C)(C)c1ccc(C[C@H](C(=O)O)N2C(=O)c3ccc(C(=O)O)cc3C2=O)cc1 11 µM
O=C(O)c1ccc2c(c1)C(=O)N([C@H](Cc1cccc3ccccc13)C(=O)O)C2=O 5 µM
O=C(O)c1ccc2c(c1)C(=O)N([C@H](Cc1c[nH]c3ccccc13)C(=O)O)C2=O 17 µM
O=C(O)c1ccc2c(c1)C(=O)N([C@H](Cc1c3ccccc3cc3ccccc13)C(=O)O)C2=O 12 µM
O=C(O)c1ccc2c(c1)C(=O)N([C@H](Cc1ccc3ccccc3c1)C(=O)O)C2=O 14 µM
Cn1cc(C[C@H](C(=O)O)N2C(=O)c3ccc(C(=O)O)cc3C2=O)c2ccccc21 17 µM
Cc1ccc(C[C@H](C(=O)O)N2C(=O)c3ccc(C(=O)O)cc3C2=O)c(C)c1 17 µM
O=C(O)c1ccc2c(c1)C(=O)N([C@H](Cc1ccc(-c3ccccc3)cc1)C(=O)O)C2=O 15 µM
